Data on 9 compounds can be found in PubChem BioAssay.

SMILES strings stand for the structures. Activity calls are given as the source filed them. Unless noted, how the calls were made is not given here.

The nature of assay [1]: A549 cell viability effects, profiling panel, calcein-AM fluorescence, 48 h, basal (AID 1162). Further: test concentration not given here. The note with it: higher = more signal.
Assay [2] in a line: adipocyte viability effects, profiling panel, cell-based, 3T3-L1 adipocytes, calcein-AM fluorescence, 48 h, basal (AID 1163). Further: test concentration not given here. The note with it: 3T3-L1 adipocytes viability, higher = more signal.
The nature of assay [3]: HepG2 cell viability effects, profiling panel, calcein-AM fluorescence, 48 h, basal (AID 1164). Further: test concentration not given here. The following applies: higher = more signal.
Assay [4] is described as follows: MM1S cell viability effects, profiling panel, calcein-AM fluorescence, 48 h, basal (AID 1165).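 Further: viability of MM1S multiple myeloma cells under basal unstimulated conditions; test concentration not given here.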 The note with it: higher = more signal.
A short description of assay [5]: basal RPMI8226 viability, no added stimulus, profiling panel, cell-based, calcein-AM fluorescence, 48 h, PK04 Diversity Set (AID 1166).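 Further: cells grown under basal conditions without added stimulus; test concentration not given here.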 The following applies: RPMI8226 myeloma viability, higher = more signal.
Assay [6] can be described thus: basal HepG2 mitochondrial membrane potential changes, profiling panel, cell-based, JC-1 fluorescence, 24 h, 100 nL compound (AID 1167). Further: test concentration not given here. The note with it: higher = more signal.
Assay [7] can be described thus: basal 3T3-L1 adipocyte mitochondrial potential changes, profiling panel, cell-based, JC-1 fluorescence, 3T3-L1 adipocytes, 24 h, 100 nL compound (AID 1168). Further: test concentration not given here. The following applies: JC-1 mitochondrial fluorescence, higher = more signal, called active from +8 up or from −8 down.
Assay [8] can be described thus: basal RPMI8226 mitochondrial membrane potential changes, profiling panel, cell-based, JC-1 fluorescence, 24 h, 100 nL compound (AID 1169). Further: test concentration not given here. The following applies: RPMI8226 myeloma, JC-1 mitochondrial potential fluorescence, higher = more signal.
Assay [9] is described as follows: basal MM1S mitochondrial membrane potential changes, profiling panel, cell-based, JC-1 fluorescence, 24 h, 100 nL compound (AID 1170). Further: test concentration not given here. The following applies: higher = more signal.
The nature of assay [10]: A549 lung cancer cell viability effects, profiling panel, resazurin fluorescence, 24 h, PK04 Diversity Set (AID 1171). Further: test concentration not given here. The following applies: higher = more signal, called active from +8 up or from −8 down.
The nature of assay [11]: HepG2 liver cancer cell viability effects, profiling panel, resazurin fluorescence, 24 h, PK04 Diversity Set (AID 1172). Further: test concentration not given here. The note with it: higher = more signal.
Assay [12] is described as follows: basal S. cerevisiae growth modulation, no modifier, primary screen, OD600, strain BY4716, 24 h, basal condition (AID 1173). The following applies: OD600, 24 h, higher = more signal, called active from +8 up or from −8 down.
The nature of assay [13]: MM1S myeloma cell viability, profiling panel, resazurin fluorescence, basal, 24 h, PK04 Diversity Set (AID 1174).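 Further: MM1S multiple myeloma cell line; test concentration not given here.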 The following applies: higher = more signal, called active from +8 up or from −8 down.
In assay [14] the target is Dihydroorotate dehydrogenase (quinone), mitochondrial (Plasmodium falciparum (isolate 3D7)) (UniProt Q08210). In words: PfDHODH enzyme inhibitors, primary screen, biochemical, C-terminal His tag, absorbance 600 nm (AID 1175).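 Further: recombinant parasite enzyme with a five histidine tag at its C terminus; test concentration not given here.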 The note with it: DCIP absorbance 600 nm, higher = more signal, called active from +8 up or from −8 down.
Assay [15] can be described thus: P. aeruginosa biofilm formation inhibitors, primary screen, strain PAO1, LB-PBS medium, absorbance 600 nm (AID 1176). Further: test concentration not given here. The note with it: P. aeruginosa PAO1 growth/biofilm, A600, 12 h; higher = more signal.
Assay [16] can be described thus: S. cerevisiae RM11-1a growth modifiers, primary screen, strain RM11-1a, OD600, basal, 24 h (AID 1177).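 Further: cultures grown under basal conditions with no added stressor; test concentration not given here.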 The note with it: OD600, 24 h, higher = more signal, called active from +8 up or from −8 down.
A short description of assay [17]: E. coli acrAB mutant growth effects, primary screen, E. coli filamentation inducers, strain DRC39, OD650, 24 h (AID 1178).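 Further: growth measured as culture turbidity by optical density at 650 nm; test concentration not given here.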 The following applies: higher = more signal, called active from +8 up or from −8 down.
A short description of assay [18]: E. coli acrAB mutant growth effects, primary screen, E. coli filamentation inducers, strain DRC39, OD650, 48 h (AID 1179).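 Further: screen aims at cell division blockers that make cells filament.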 The following applies: E. coli DRC39 delta-acrAB growth, higher = more signal, called active from +8 up or from −8 down.
Assay [19] can be described thus: RPMI8226 myeloma cell viability, profiling panel, resazurin fluorescence, basal, 24 h, PK04 Diversity Set (AID 1180).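 Further: RPMI8826 multiple myeloma cell line at 5000 cells per well; test concentration not given here.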 The note with it: higher = more signal.
The target of assay [20] is E3 ubiquitin-protein ligase XIAP (Homo sapiens) (UniProt P98170). Briefly: XIAP binders, primary screen, biophysical, small-molecule microarray, fluorescence 635 nm (AID 1181).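 Further: score merges 667 nm emission and signal to noise over triplicate slides.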 The note with it: small-molecule microarray binding, higher = more signal.
Chain of E3 ubiquitin-protein ligase XIAP (Homo sapiens) (P98170 whole entry, looked up): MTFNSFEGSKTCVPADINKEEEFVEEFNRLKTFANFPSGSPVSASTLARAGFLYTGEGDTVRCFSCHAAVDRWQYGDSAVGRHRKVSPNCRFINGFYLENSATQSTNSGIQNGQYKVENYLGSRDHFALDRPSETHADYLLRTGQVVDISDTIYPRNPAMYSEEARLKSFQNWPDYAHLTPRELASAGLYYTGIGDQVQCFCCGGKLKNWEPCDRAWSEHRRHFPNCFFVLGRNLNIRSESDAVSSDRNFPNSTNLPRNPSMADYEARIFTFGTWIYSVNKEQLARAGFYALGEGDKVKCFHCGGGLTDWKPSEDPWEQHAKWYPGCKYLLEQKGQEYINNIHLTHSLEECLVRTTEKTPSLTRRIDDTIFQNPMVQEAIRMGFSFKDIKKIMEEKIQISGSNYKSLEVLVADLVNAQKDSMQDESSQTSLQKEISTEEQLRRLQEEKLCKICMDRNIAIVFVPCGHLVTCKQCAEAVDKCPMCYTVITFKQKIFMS

Chain of Dihydroorotate dehydrogenase (quinone), mitochondrial (Plasmodium falciparum (isolate 3D7)) (Q08210 whole entry, looked up): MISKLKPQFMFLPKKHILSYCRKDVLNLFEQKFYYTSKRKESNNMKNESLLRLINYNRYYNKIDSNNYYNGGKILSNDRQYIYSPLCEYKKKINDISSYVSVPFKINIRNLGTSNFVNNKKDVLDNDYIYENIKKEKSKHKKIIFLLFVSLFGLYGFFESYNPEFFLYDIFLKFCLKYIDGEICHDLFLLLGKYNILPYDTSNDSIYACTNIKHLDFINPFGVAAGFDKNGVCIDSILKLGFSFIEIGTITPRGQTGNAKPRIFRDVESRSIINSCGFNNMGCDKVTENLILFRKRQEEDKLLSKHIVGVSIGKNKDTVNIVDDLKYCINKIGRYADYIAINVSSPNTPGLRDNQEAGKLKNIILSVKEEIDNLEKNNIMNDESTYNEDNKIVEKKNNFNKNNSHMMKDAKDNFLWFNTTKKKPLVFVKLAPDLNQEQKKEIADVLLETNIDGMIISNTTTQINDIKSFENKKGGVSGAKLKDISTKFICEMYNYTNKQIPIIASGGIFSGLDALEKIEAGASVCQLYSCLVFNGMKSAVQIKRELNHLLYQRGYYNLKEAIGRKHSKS

With `CN(C)CCCCNC(=O)[C@H]1C[C@H]2C(=O)N[C@@H](CCCCN(C)C)C(=O)N2[C@H]1c1cccc(OCCO)c1`, the z-score in assay [1] was -0.317; in assay [2], 0.0593; in assay [3], -0.269; in assay [4] it was -0.0355; in assay [5], 0.495; in [6] it was 0.13. Also, the z-score in assay [7] is 0.429 (inactive); in assay [8], 0.426; in assay [9], 0.23; in [10], 0.471 (inactive); in [11], 1.11; in assay [12], 0.427 (inactive). In addition, the z-score in assay [13] is 0.895 (inactive); in [15], -1.48 (inactive); in assay [16], 0.807 (inactive); in [17], 0.0233 (inactive); in assay [18] it was -0.0221 (inactive); in assay [19] it was 0.45. Also, the composite z-score in assay [14] was -0.493 (inactive); in assay [20], -0.0559.
Take `CC(C)CCC[C@@H](C)[C@H]1CC[C@@]2(C)C3=C(CC[C@]12C)[C@@]1(C)CC[C@H](OC(=O)c2ccc(Br)cc2)C(C)(C)C1CC3` (stereo not given in full): the z-score is 0.986 in assay [1]; 0.889 in assay [2]; 2.04 in assay [3]; 0.109 in assay [4]; -0.269 in assay [5]; 1.14 in assay [6]. The z-score was 0.599 (inactive) in assay [7]; 0.717 in [8]; -0.902 in assay [9]; -0.255 (inactive) in [10]; 1.05 in assay [11]; -0.149 (inactive) in assay [12]. Further, the z-score was 0.345 (inactive) in [13]; 0.0694 (inactive) in assay [15]; -1.7 (inactive) in assay [16]; 0.998 (inactive) in assay [17]; 1.07 (inactive) in assay [18]; 0.766 in assay [19]. Besides, the composite z-score in assay [14] was -1.4 (inactive); in [20], 0.0223.
Consider `COc1ccc(NC(=O)O[C@H]2[C@H](OC(=O)Nc3ccc4c(c3)OCO4)[C@@H](OC(=O)Nc3ccc4c(c3)OCO4)[C@@H](OC)O[C@@H]2CO)cc1`, for which the z-score in assay [1] was -1.11; in [2], -0.0868; in [3], -1.67; in assay [4] it was -1.44; in assay [5] it was -0.7; in [6], 0.818. Also, the z-score in assay [7] is 0.533 (inactive); in [8] it was -0.628; in assay [9], -0.786; in assay [10] it was 0.441 (inactive); in assay [11] it was -0.315; in [12] it was 1.96 (inactive). The z-score was -0.844 (inactive) in [13]; 2.33 (inactive) in assay [15]; 1.56 (inactive) in assay [16]; 1.13 (inactive) in assay [17]; 0.0559 (inactive) in assay [18]; -0.85 in [19]. Further, the composite z-score in assay [14] is -0.445 (inactive); in assay [20] it was -0.102.
In the case of `O=C1NC(=O)C2C1C=CC(C(O)c1c(F)cccc1Cl)N2Nc1ccccn1` (stereo not given), the z-score in assay [1] is 0.0619; in assay [2], -0.92; in assay [3], 0.0038; in assay [4], 0.312; in assay [5] it was -0.825; in assay [6], -1.05. The z-score was -0.957 (inactive) in assay [7]; -0.517 in assay [8]; 0.15 in assay [9]; -0.609 (inactive) in assay [10]; -1.73 in assay [11]; 1.19 (inactive) in assay [12]. For the same compound, the z-score in assay [13] is -1.65 (inactive); in assay [15] it was 0.543 (inactive); in [16] it was -0.0601 (inactive); in assay [17] it was -0.883 (inactive); in assay [18] it was -0.0739 (inactive); in assay [19], -1.74. Moreover, the composite z-score in assay [14] was 0.722 (inactive); in assay [20], 0.118.
With `CN1C(=O)C2C=CC(C(O)c3c(F)cccc3Cl)N(Nc3ccccc3)C2C1=O` (stereo not given), the z-score was -0.635 in [1]; -0.924 in assay [2]; -1.18 in [3]; 0.161 in assay [4]; -1.42 in assay [5]; -1.4 in [6]. Moreover, the z-score is -0.144 (inactive) in [7]; -0.725 in assay [8]; 0.302 in [9]; -0.31 (inactive) in assay [10]; -0.203 in assay [11]; -1.03 (inactive) in [12]. Also, the z-score was -0.682 (inactive) in [13]; 0.627 (inactive) in assay [15]; -0.284 (inactive) in [16]; -1.11 (inactive) in assay [17]; -0.618 (inactive) in [18]; -0.679 in assay [19]. The composite z-score in assay [14] was 0.061 (inactive); in [20], 0.0651.
With `COC(=O)[C@]1(CCS(=O)(=O)c2ccccc2)N=C(c2ccc(OCCCO)cc2)O[C@@H]1c1ccccc1CN=[N+]=[N-]`, the z-score in [1] is -2.82; in assay [2] it was 0.65; in assay [3] it was -2.94; in assay [4] it was -3.4; in assay [5], -3.15; in assay [6], -1.05. Moreover, the z-score in [7] is -1.02 (inactive); in assay [8], -1.08; in assay [9], -1.88; in assay [10], -4.11 (inactive); in assay [11] it was -1.71; in assay [12], 1.69 (inactive). In addition, the z-score in assay [13] is -4.25 (inactive); in [15] it was 1.32 (inactive); in [16] it was 1.91 (inactive); in assay [17], 0.153 (inactive); in [18] it was -1.14 (inactive); in assay [19], -3.68. Further, the values for the composite z-score in [14] and in assay [20] were 1.09 (inactive) and -0.0062, respectively.
With `Cc1c(NC(=O)/C(C#N)=C/C=C/c2ccc(N(C)C)cc2)c(=O)n(-c2ccccc2)n1C`, the z-score in assay [1] is 0.284; in [2] it was 0.257; in [3], 0.175; in [4] it was 0.232; in [5] it was 0.285; in assay [6], -0.545. Further, the z-score in assay [7] is 2.26 (inactive); in [8], -0.665; in assay [9], 1.64; in assay [10], 0.765 (inactive); in assay [11], 0.29; in [12], -0.312 (inactive). Also, the z-score in assay [13] is 0.514 (inactive); in [15], -0.103 (inactive); in [16], -0.246 (inactive); in assay [17], 1.78 (inactive); in [18], -0.202 (inactive); in assay [19] it was 1.08. Moreover, the composite z-score in [14] was -0.186 (inactive); in assay [20], 0.0899.
For the compound `C[N+](C)(C)CCCC[C@@H]1NC(=O)[C@@H]2C[C@H](C(=O)O)[C@H](c3ccc(O)cc3)N2C1=O`, the z-score is -0.643 in assay [1]; 0.422 in assay [2]; 0.914 in assay [3]; 0.379 in assay [4]; -0.0923 in assay [5]; 0.0942 in [6]. The z-score is -0.907 (inactive) in [7]; -0.142 in [8]; -0.454 in assay [9]; -0.246 (inactive) in assay [10]; -1.16 in assay [11]; 0.824 (inactive) in assay [12]. For the same compound, the z-score was 0.18 (inactive) in assay [13]; 0.103 (inactive) in [15]; 0.0252 (inactive) in [16]; 0.233 (inactive) in assay [17]; 0.596 (inactive) in assay [18]; -0.339 in assay [19]. Further, the composite z-score in [14] is -11.6 (active); in [20] it was -0.199.
`C=C[C@@H](C)[C@H](OC(=O)Nc1ccc(SC)cc1)c1ccc(OCCO)cc1`: the z-score was -0.848 in [1]; 0.54 in assay [2]; 0.0237 in assay [3]; 0.191 in assay [4]; 0.794 in assay [5]; -0.692 in [6]. Moreover, the z-score in assay [7] was 0.396 (inactive); in assay [8] it was 0.917; in assay [9], -1.13; in assay [10] it was -0.0363 (inactive); in assay [11], 0.571; in [12] it was -3.42 (inactive). The z-score in [13] was -0.0261 (inactive); in assay [15], 0.638 (inactive); in assay [16], 0.0728 (inactive); in assay [17], -0.217 (inactive); in assay [18], 0.511 (inactive); in [19], 0.152. Besides, the results for the composite z-score in [14] and in assay [20] were -1.16 (inactive) and -0.111, respectively.
